# Source: the supplement of paper PMC4466140
# How the values were obtained:
# Assay in all cases: SPOT peptide array binding signal intensity (averaged, normalized) (arbitrary units (background-subtracted, floor 0; scale differs between SH3 domains)); higher = stronger binding of the SH3 domain to the peptide
# [1] = molecular target: SpBzz1-D2
# Method: (§1)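 GST-tagged SH3 domains from S. cerevisiae (Sc), A. gossypii (Ag), C. albicans (Ca) and S. pombe (Sp) were incubated at 10 ug/ml overnight at 4 C on cellulose SPOT membranes carrying 292 synthetic 15-mer peptides mined from the S. cerevisiae proteome (cysteines replaced by serines). Binding was detected with anti-GST antibody, HRP secondary and chemiluminescence, quantified with Genespotter, and reported as normalized spot intensities averaged over biological replicates.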
# [2] = molecular target: SpCyk3
# Method: as §1
# [3] = molecular target: SpHof1
# Method: as §1
# [4] = molecular target: SpHof1-2
# Method: as §1
# [5] = molecular target: SpHof1-3
# Method: as §1
# [6] = molecular target: SpHse1
# Method: as §1
# [7] = molecular target: SpLsb1
# Method: as §1
# [8] = molecular target: SpLsb4
# Method: as §1
# [9] = molecular target: SpMyo1
# Method: as §1
# [10] = molecular target: SpNbp2
# Method: as §1
# [11] = molecular target: SpPex13
# Method: as §1
# [12] = molecular target: SpRvs167
# Method: as §1
# [13] = molecular target: SpSla1-D1-D2
# Method: as §1
# [14] = molecular target: SpSla1-D3
# Method: as §1
# [15] = molecular target: AgAbp1
# Method: as §1
# [16] = molecular target: AgBbc1
# Method: as §1
# [17] = molecular target: AgBem1-D1
# Method: as §1
# [18] = molecular target: AgBzz1-D1
# Method: as §1
# [19] = molecular target: AgBzz1-D2
# Method: as §1
# [20] = molecular target: AgCyk3
# Method: as §1
# [21] = molecular target: AgFus1
# Method: as §1
# [22] = molecular target: AgHof1
# Method: as §1
# [23] = molecular target: AgHse1
# Method: as §1
# [24] = molecular target: AgLsb1
# Method: as §1
# [25] = molecular target: AgLsb4
# Method: as §1
# [26] = molecular target: AgMyo5
# Method: as §1
# [27] = molecular target: AgNbp2
# Method: as §1
# [28] = molecular target: AgRvs167
# Method: as §1
# [29] = molecular target: AgSho1
# Method: as §1
# [30] = molecular target: AgSla1-D1-D2
# Method: as §1
# [31] = molecular target: AgSla1-D3
# Method: as §1
# [32] = molecular target: CaAbp1-D1
# Method: as §1
# [33] = molecular target: CaAbp1-D2
# Method: as §1
# [34] = molecular target: CaBbc1
# Method: as §1
# [35] = molecular target: CaBem1-D1
# Method: as §1
# [36] = molecular target: CaBzz1-D1
# Method: as §1
# [37] = molecular target: CaBzz1-D2
# Method: as §1
# [38] = molecular target: CaCyk3
# Method: as §1
# [39] = molecular target: CaFus1
# Method: as §1
# [40] = molecular target: CaHof1
# Method: as §1
# [41] = molecular target: CaHse1
# Method: as §1
# [42] = molecular target: CaLsb1
# Method: as §1
# [43] = molecular target: CaLsb4
# Method: as §1
# [44] = molecular target: CaMyo5
# Method: as §1
# [45] = molecular target: CaNbp2
# Method: as §1
# [46] = molecular target: CaRvs167
# Method: as §1
# [47] = molecular target: CaRvs167-3
# Method: as §1
# [48] = molecular target: CaSho1
# Method: as §1
# [49] = molecular target: CaSla1-D1-D2
# Method: as §1
# [50] = molecular target: CaSla1-D3
# Method: as §1
# [51] = molecular target: ScAbp1
# Method: as §1
# [52] = molecular target: ScBbc1
# Method: as §1
# [53] = molecular target: ScBem1-D1
# Method: as §1
# [54] = molecular target: ScBzz1-D1
# Method: as §1
# [55] = molecular target: ScBzz1-D2
# Method: as §1
# [56] = molecular target: ScCyk3
# Method: as §1
# [57] = molecular target: ScFus1
# Method: as §1
# [58] = molecular target: ScHof1
# Method: as §1
# [59] = molecular target: ScHse1
# Method: as §1
# [60] = molecular target: ScLsb1
# Method: as §1
# [61] = molecular target: ScLsb2
# Method: as §1
# [62] = molecular target: ScLsb3
# Method: as §1
# [63] = molecular target: ScLsb4
# Method: as §1
# [64] = molecular target: ScMyo3
# Method: as §1
# [65] = molecular target: ScMyo5
# Method: as §1
# [66] = molecular target: ScNbp2
# Method: as §1
# [67] = molecular target: ScPex13
# Method: as §1
# [68] = molecular target: ScRvs167
# Method: as §1
# [69] = molecular target: ScSho1
# Method: as §1
# [70] = molecular target: ScSla1-D1-D2
# Method: as §1
# [71] = molecular target: ScSla1-D3
# Method: as §1
# [72] = molecular target: SpAbp1-D1
# Method: as §1
# [73] = molecular target: SpBbc1
# Method: as §1
# [74] = molecular target: SpBzz1-D1
# Method: as §1
binder,measurement,setting,value
KRKRFNLLLPKPYLT,SPOT peptide array binding signal intensity,[1],≤ 0
same,SPOT peptide array binding signal intensity,[2],4
same,SPOT peptide array binding signal intensity,[3],136
same,SPOT peptide array binding signal intensity,[4],32.5
same,SPOT peptide array binding signal intensity,[5],403
same,SPOT peptide array binding signal intensity,[6],366
same,SPOT peptide array binding signal intensity,[7],3.75
same,SPOT peptide array binding signal intensity,[8],47
same,SPOT peptide array binding signal intensity,[9],2.5
same,SPOT peptide array binding signal intensity,[10],492
same,SPOT peptide array binding signal intensity,[11],8.5
same,SPOT peptide array binding signal intensity,[12],12.7
same,SPOT peptide array binding signal intensity,[13],3
same,SPOT peptide array binding signal intensity,[14],16.5
RRRDFGAPANKRPRR,SPOT peptide array binding signal intensity,[15],45
same,SPOT peptide array binding signal intensity,[16],223
same,SPOT peptide array binding signal intensity,[17],179
same,SPOT peptide array binding signal intensity,[18],60
same,SPOT peptide array binding signal intensity,[19],18
same,SPOT peptide array binding signal intensity,[20],5
same,SPOT peptide array binding signal intensity,[21],374
same,SPOT peptide array binding signal intensity,[22],57.5
same,SPOT peptide array binding signal intensity,[23],156
same,SPOT peptide array binding signal intensity,[24],0.75
same,SPOT peptide array binding signal intensity,[25],56.5
same,SPOT peptide array binding signal intensity,[26],0.5
same,SPOT peptide array binding signal intensity,[27],39
same,SPOT peptide array binding signal intensity,[28],6
same,SPOT peptide array binding signal intensity,[29],10
same,SPOT peptide array binding signal intensity,[30],27.5
same,SPOT peptide array binding signal intensity,[31],4.75
same,SPOT peptide array binding signal intensity,[32],106
same,SPOT peptide array binding signal intensity,[33],126
same,SPOT peptide array binding signal intensity,[34],546
same,SPOT peptide array binding signal intensity,[35],52.5
same,SPOT peptide array binding signal intensity,[36],116
same,SPOT peptide array binding signal intensity,[37],124
same,SPOT peptide array binding signal intensity,[38],17
same,SPOT peptide array binding signal intensity,[39],241
same,SPOT peptide array binding signal intensity,[40],0.5
same,SPOT peptide array binding signal intensity,[41],2.25
same,SPOT peptide array binding signal intensity,[42],≤ 0
same,SPOT peptide array binding signal intensity,[43],67.5
same,SPOT peptide array binding signal intensity,[44],2.25
LASNSPPVYPKRIRH,SPOT peptide array binding signal intensity,[15],45
same,SPOT peptide array binding signal intensity,[16],18.2
same,SPOT peptide array binding signal intensity,[17],≤ 0
same,SPOT peptide array binding signal intensity,[18],59
same,SPOT peptide array binding signal intensity,[19],6
same,SPOT peptide array binding signal intensity,[20],≤ 0
same,SPOT peptide array binding signal intensity,[21],≤ 0
same,SPOT peptide array binding signal intensity,[22],≤ 0
same,SPOT peptide array binding signal intensity,[23],3.5
same,SPOT peptide array binding signal intensity,[24],2.5
same,SPOT peptide array binding signal intensity,[25],196
same,SPOT peptide array binding signal intensity,[26],≤ 0
same,SPOT peptide array binding signal intensity,[27],≤ 0
same,SPOT peptide array binding signal intensity,[28],4.17
same,SPOT peptide array binding signal intensity,[29],≤ 0
same,SPOT peptide array binding signal intensity,[30],2
same,SPOT peptide array binding signal intensity,[31],≤ 0
same,SPOT peptide array binding signal intensity,[32],93
same,SPOT peptide array binding signal intensity,[33],47.5
same,SPOT peptide array binding signal intensity,[34],400
same,SPOT peptide array binding signal intensity,[35],6
same,SPOT peptide array binding signal intensity,[36],165
same,SPOT peptide array binding signal intensity,[37],44.8
same,SPOT peptide array binding signal intensity,[38],≤ 0
same,SPOT peptide array binding signal intensity,[39],≤ 0
same,SPOT peptide array binding signal intensity,[40],0.25
same,SPOT peptide array binding signal intensity,[41],≤ 0
same,SPOT peptide array binding signal intensity,[42],≤ 0
same,SPOT peptide array binding signal intensity,[43],771
same,SPOT peptide array binding signal intensity,[44],≤ 0
same,SPOT peptide array binding signal intensity,[45],≤ 0
same,SPOT peptide array binding signal intensity,[46],4.17
same,SPOT peptide array binding signal intensity,[47],2.25
same,SPOT peptide array binding signal intensity,[48],3
same,SPOT peptide array binding signal intensity,[49],56
same,SPOT peptide array binding signal intensity,[50],≤ 0
same,SPOT peptide array binding signal intensity,[51],39.5
same,SPOT peptide array binding signal intensity,[52],16.8
same,SPOT peptide array binding signal intensity,[53],≤ 0
same,SPOT peptide array binding signal intensity,[54],≤ 0
same,SPOT peptide array binding signal intensity,[55],19
same,SPOT peptide array binding signal intensity,[56],1
same,SPOT peptide array binding signal intensity,[57],≤ 0
same,SPOT peptide array binding signal intensity,[58],0.75
same,SPOT peptide array binding signal intensity,[59],≤ 0
same,SPOT peptide array binding signal intensity,[60],46.5
same,SPOT peptide array binding signal intensity,[61],10
same,SPOT peptide array binding signal intensity,[62],1560
same,SPOT peptide array binding signal intensity,[63],45.5
same,SPOT peptide array binding signal intensity,[64],≤ 0
same,SPOT peptide array binding signal intensity,[65],≤ 0
same,SPOT peptide array binding signal intensity,[66],≤ 0
same,SPOT peptide array binding signal intensity,[67],56.5
same,SPOT peptide array binding signal intensity,[68],7.67
same,SPOT peptide array binding signal intensity,[69],27.5
same,SPOT peptide array binding signal intensity,[70],11
same,SPOT peptide array binding signal intensity,[71],≤ 0
same,SPOT peptide array binding signal intensity,[72],18.5
same,SPOT peptide array binding signal intensity,[73],≤ 0
same,SPOT peptide array binding signal intensity,[74],248
same,SPOT peptide array binding signal intensity,[1],≤ 0
same,SPOT peptide array binding signal intensity,[2],≤ 0
same,SPOT peptide array binding signal intensity,[3],1.5
same,SPOT peptide array binding signal intensity,[4],1
same,SPOT peptide array binding signal intensity,[5],2.75
same,SPOT peptide array binding signal intensity,[6],≤ 0
same,SPOT peptide array binding signal intensity,[7],257
same,SPOT peptide array binding signal intensity,[8],1810
same,SPOT peptide array binding signal intensity,[9],≤ 0
same,SPOT peptide array binding signal intensity,[10],0.5
same,SPOT peptide array binding signal intensity,[11],≤ 0
same,SPOT peptide array binding signal intensity,[12],3.5
same,SPOT peptide array binding signal intensity,[13],≤ 0
same,SPOT peptide array binding signal intensity,[14],≤ 0
